Test results from PubChem BioAssay (NCI).
Compounds without any hit were thinned out: in the full panel of roughly 79,000, 15% have a hit. Rule as the data show it: active = growth inhibition above about 70%; inactive = the rest.

Legend:
[1] = NCI Yeast Anticancer Drug Screen. Data for the rad50 strain (AID 155);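 also: 0% = growth of vehicle-only cultures of the same strain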; conditions: S. cerevisiae rad50 strain growth inhibition; at 50.0 µM; active compounds read high
Procedure, shortened: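 Cells are treated with compound, grown, and their growth is then scored against vehicle-only cultures of the same repair-deficient yeast strain.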

[2] = NCI Yeast Anticancer Drug Screen. Data for the mec2-1 strain (AID 157); conditions: S. cerevisiae mec2-1 strain, at 50.0 µM, active compounds read high
Procedure, shortened: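 Cells of the genetically defined mec2-1 yeast strain are incubated with test compound. Inhibition of growth is calculated against vehicle-treated controls.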

[3] = NCI Yeast Anticancer Drug Screen. Data for the sgs1 mgt1 strain (AID 161);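 also: 0% = growth of cultures given vehicle only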; conditions: S. cerevisiae sgs1 mgt1 strain, at 50.0 µM, active compounds read high
Procedure, shortened: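 Test agents were incubated with a DNA-repair-mutant yeast strain. Growth was then read and compared against vehicle-treated controls.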

[4] = NCI Yeast Anticancer Drug Screen. Data for the cln2 rad14 strain (AID 165);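 also: 0% = growth equal to vehicle treated cultures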; conditions: S. cerevisiae cln2 rad14 strain, at 50.0 µM, active compounds read high
Procedure, shortened: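 The screen exposed genetically defined yeast (cln2 rad14) to test compounds and scored growth inhibition relative to vehicle-treated controls.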

[5] = NCI Yeast Anticancer Drug Screen. Data for the bub3 strain (AID 167); conditions: S. cerevisiae bub3 mutant strain, at 50.0 µM, active compounds read high
Procedure, shortened: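 Part of a panel of yeast mutants defective in DNA damage repair or cell cycle regulation. Each strain is grown with compound, and inhibition is calculated relative to solvent-treated cultures.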

[6] = NCI Yeast Anticancer Drug Screen. Data for the mlh1 rad18 strain (AID 175); conditions: S. cerevisiae mlh1 rad18 strain growth inhibition; at 50.0 µM; active compounds read high
Procedure, shortened: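 Compound-treated yeast growth, normalised to vehicle controls. Strain bears defined DNA repair mutations.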

Measured: growth inhibition

O=[N+]([O-])c1ccc(P(=O)(Nc2ccc3ccccc3c2)Nc2ccc3ccccc3c2)cc1
inactive: [1] 34.5% | [2] 15.2% | [3] 15.5% | [4] 0.2% | [5] 13.1% | [6] 46.5%

NC1C(O)C(N)C(O)C(O)C1O (stereo unspecified)
inactive: [1] 3.3% | [2] 20.4% | [3] 5.6% | [4] 1.6% | [5] -13.4% | [6] 3.25%

CN1C(C(=O)O)CCC1C(=O)O (stereo unspecified)
inactive: [1] -1.2% | [2] 7.6% | [3] 6.55% | [4] -31.8% | [5] -0.4% | [6] 2%

CCCNc1ccc2c(c1)C(O)c1ccccc1-2 (stereo unspecified)
inactive: [1] -4.65% | [2] -5.1% | [3] 5.35% | [4] 2.4% | [5] -4% | [6] -2.95%

O=C(O)c1c2ccccc2nc2ccccc12
inactive: [1] -17.6% | [2] -17.9% | [3] -17.9% | [4] -34.5% | [5] 15.2% | [6] 57%

CC(=O)OC(C(=O)O)C(OC(C)=O)C(OC(C)=O)C(=O)O (stereo unspecified)
inactive: [1] 21.5% | [2] 19.2% | [3] 13.8% | [4] -5.85% | [5] 5.7% | [6] 8.4%

CCOC(=O)C1(C(O)(C2CC2)C2(C(=O)OCC)CC2)CC1
inactive: [1] -9.1% | [2] -11.6% | [3] -12.3% | [4] -29.9% | [5] 13.1% | [6] 5.45%

Cc1[nH]c(=O)[nH]c(=O)c1C(=O)N(CCO)Cc1ccccc1
inactive: [1] -39.5% | [2] -21.4% | [3] -24.9% | [4] 7.7% | [5] 11.7% | [6] -15.9%

O=C(NN1C(=O)CS(=O)(=O)C1c1ccc(C(F)(F)F)cc1)c1ccncc1 (stereo unspecified)
inactive: [1] -10.7% | [2] 2.2% | [3] 5.8% | [4] 8.8% | [5] 1.05% | [6] 7.75%

Cc1ccccc1C(c1ccccc1C)c1ccccc1C
inactive: [1] -10.8% | [2] 1% | [3] -10.8% | [4] -15.6% | [5] 1.25% | [6] -19.6%

O=P(O)(O)CCC(O)CO (stereo unspecified)
inactive: [1] -12.5% | [2] 10.3% | [3] -11.6% | [4] -78.2% | [5] 4.6% | [6] -17.5%

CCN(CC)c1ccc2c(c1)C(O)c1ccccc1-2 (stereo unspecified)
inactive: [1] -3.75% | [2] -20.4% | [3] -5.7% | [4] -12.4% | [5] 14.4% | [6] 17.6%

CCN(CC)CC(O)C=O (stereo unspecified)
inactive: [1] 10.6% | [2] -6.7% | [3] -3.85% | [4] 3.85% | [5] -9.5% | [6] 6.7%

CCOC(=O)c1c(C)csc1NC(=O)CSCC(=O)OC
inactive: [1] 10.2% | [2] -4% | [3] 30.5% | [4] 19.9% | [5] 41% | [6] 31.6%

Cn1nc(-c2ccccc2)c(-c2cc(-c3ccccc3)n[nH]2)c(N)c1=O
inactive: [1] 18.9% | [2] 12.4% | [3] 20.8% | [4] 7.9% | [5] 19.7% | [6] 22.9%

Cc1cc2c(=O)cc(-c3ccncc3)oc2c(C(N)=O)c1C
inactive: [1] 14.8% | [2] 4.2% | [3] -12% | [4] -1% | [5] 17.6% | [6] 22.5%

O=C(O)c1cccc2c1C(=O)c1c(O)cccc1C2=O
inactive: [1] 35.9% | [2] 19.9% | [3] 42.4% | [4] 25.9% | [5] 13.2% | [6] 30.2%

CC(C)(O)CCc1ccccc1
inactive: [1] -7.75% | [2] -29.3% | [3] -14.2% | [4] 14.8% | [5] -19.3% | [6] 6.6%

O=C(/C=C/c1cccs1)c1ccc(Cl)cc1
inactive: [1] -26.6% | [2] -41.3% | [3] -9.45% | [4] -2.8% | [5] 2.2% | [6] -4.35%

CCO/C=N/c1oc(-c2ccccc2)nc1C#N
inactive: [1] 4.6% | [2] 4.95% | [3] -4.85% | [4] -38.1% | [5] -12.1% | [6] 1.1%

CCc1ccc(CC(=S)N2CCOCC2)cc1
inactive: [1] 4.2% | [2] 1.45% | [3] 5.55% | [4] -1.7% | [5] -15.9% | [6] -3.9%
